D2 PAM-1 = HTS Assay for Positive Allosteric Modulators of the Human D2 Dopamine Receptor: Primary Screen for Potentiators; D(2) dopamine receptor (Homo sapiens), P14416; HEK293 T-REx D2, calcium flux, EC20 dopamine potentiation; potentiation, % at 10 µM; 340,000 compounds, 0.34% hits;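 active means potentiation over 3 SD above the plate norm, cut at about 30% in these data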
Target sequence (P14416 whole entry, looked up): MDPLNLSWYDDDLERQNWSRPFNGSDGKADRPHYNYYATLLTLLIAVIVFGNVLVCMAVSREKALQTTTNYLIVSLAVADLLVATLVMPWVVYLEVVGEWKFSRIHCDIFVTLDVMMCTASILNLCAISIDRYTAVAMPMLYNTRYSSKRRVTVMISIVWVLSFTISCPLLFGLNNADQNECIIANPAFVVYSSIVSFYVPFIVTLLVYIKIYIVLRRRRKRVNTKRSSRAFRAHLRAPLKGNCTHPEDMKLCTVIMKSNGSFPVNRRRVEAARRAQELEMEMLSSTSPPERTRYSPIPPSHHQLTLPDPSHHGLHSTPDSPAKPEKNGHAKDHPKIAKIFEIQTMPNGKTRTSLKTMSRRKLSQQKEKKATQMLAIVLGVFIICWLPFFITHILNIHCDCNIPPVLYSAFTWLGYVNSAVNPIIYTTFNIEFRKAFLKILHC
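Cells plated with tetracycline inducer and held overnight at 30 C; calcium dye loaded 30–90 min at room temperature; baseline taken, compound added and read 180 s; EC20 dopamine then added and read 180 s.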
D2 PAM-2 = Beta-Arrestin HTS for Positive Allosteric Modulators of the Human D2 Dopamine Receptor: Potentiators | D(2) dopamine receptor (Homo sapiens), P14416 | DiscoveRx D2 beta-arrestin cells, luminescence, 90 min; 100% = 57 uM dopamine signal | potentiation, % (no concentration beside the values) | 360,000 compounds, 0.23% hits | AID 624464, 2012; in the data active means potentiation above about 50%; inconclusive means mostly about 30% to 49%
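D2 cells co-treated with compound plus 50 nM dopamine (EC20) for 90 min at 37 deg C to detect potentiation. Beta-arrestin recruitment was read as enzyme-fragment luminescence after 1 h at ambient temperature. Full response was set by 57 uM dopamine.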
D2 ag-1 = HTS Assay for Allosteric Agonists of the Human D2 Dopamine Receptor: Primary Screen for Agonists | D(2) dopamine receptor (Homo sapiens), P14416 | HEK293 T-REx D2 cells, calcium flux agonist mode | activation, % at 2 µM | AID 485358, 2010 | 340,000 compounds, 0.53% hits;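 active means activation over 3 SD above normal in the single-dose calcium agonist read, cut at about 30% in these data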
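Tetracycline-induced HEK293 T-REx cells with force-coupled D2 receptor, plated overnight at 30 C, loaded with no-wash calcium dye. After a 10 s baseline, compound was pin-added and calcium flux read kinetically for 180 s; calcium rises flagged agonists.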
D2 ag-2 = Beta-Arrestin HTS for Positive Allosteric Modulators of the Human D2 Dopamine Receptor: Agonists | D(2) dopamine receptor (Homo sapiens), P14416 | DiscoveRx PathHunter D2 beta-arrestin, luminescence, 90 min; 100% = 57 uM dopamine signal | activation, % (concentration not given with the values) | 360,000 compounds, 0.084% hits | AID 624465, 2012; in the data active means activation above about 40%; inconclusive means between about 15% and that limit
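DiscoveRx PathHunter D2 beta-arrestin cells (2,100/well) attached overnight, then compound-stimulated 90 min at 37 C in HBSS/10 mM HEPES/0.1% Tween-20 buffer; beta-galactosidase complementation read by luminescence after 1 h at ambient temperature. Dopamine 57 uM final (EC100) as control.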
D2 antagonist = HTS Assay for Allosteric Antagonists of the Human D2 Dopamine Receptor: Primary Screen for Antagonists; D(2) dopamine receptor (Homo sapiens), P14416; HEK293 TREx D2 cells, calcium flux, dopamine EC80; inhibition, % at 10 µM; 340,000 compounds, 2% hits; in the data active means inhibition above about 30%; inactive means below that, where a call was filed
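HEK293 T-REx D2 cells, tet-induced, calcium dye no-wash. Cpd pintool add, 180 s kinetic, then EC80 DA, 180 s kinetic. Ca flux read.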
Of the large screens only hits and unclear results are named; the others gave an inactive call. In the library only some 2.4% were active in any assay of this set; here they are far more common.

N/C(COc1ncn(-c2ccccc2)n1)=N\S(=O)(=O)c1ccc(Cl)cc1Cl	D2 PAM-1 32
COc1ccc(OC)c(S(=O)(=O)N2CCN(c3c(C)cccc3C)CC2)c1	D2 antagonist 35.7
Cc1cccc(NC(=O)CN2C(=O)C(c3ccc(F)cc3)=NC23CCCCCC3)c1C	none (no result: D2 PAM-2, D2 ag-2, D2 antagonist)
O=C(CNC(=O)c1ccccc1Cl)NC1CCN(Cc2ccccc2)CC1	none
Cc1ccc(C)c(NC(=O)CN(C)C(=O)c2ccc3c(=O)n4c(nc3c2)CCC4)c1	D2 antagonist 32.7
Cc1nc2ccccc2c(C)c1C(=O)c1ccccc1	D2 antagonist 30
CN(C)CCNC(=O)c1cccc(NS(=O)(=O)c2ccc(Cl)c(Cl)c2)c1	D2 antagonist 35
CN1CCN(NC(=O)CSc2ccc(Cl)cc2Cl)CC1	D2 antagonist 45.8
Cc1cc(C)n(-c2ccc(C(=O)N3CC(C)OC(C)C3)cc2)n1 (stereo not given)	D2 antagonist 34
Cc1ccc(SCC(=O)OCC(=O)N(C)CC(=O)Nc2ccc(F)cc2)cc1C	D2 antagonist 38.3
CC(C)OP(=O)(c1ccc(N(C)C)cc1)C(O)c1ccccc1F (stereo not given)	none
Cc1cc(C)cc(NC(=O)CCC(=O)Nc2nnc(C(C)C)s2)c1	D2 antagonist 33
COC(=O)CSc1nc2sc3c(c2c(=O)n1-c1ccccc1C)CC(C)(C)OC3	none (no result: D2 PAM-2, D2 ag-2, D2 antagonist)
COc1ccc(-c2nc(SCC(=O)Nc3ccc4c(c3)OCO4)c(-c3ccccc3)[nH]2)cc1	none (no result: D2 PAM-2, D2 ag-2, D2 antagonist)
C=CCc1ccc(OCCCNC2CCCC2)c(OC)c1	none (no result: D2 PAM-1, D2 ag-1, D2 antagonist)
Cc1ccsc1/C=N/N=C/c1sccc1C	none
CCOC(=O)c1cnc2cc(-c3ccc(OCC)cc3)nn2c1-c1ccccc1	none (no result: D2 PAM-1, D2 PAM-2, D2 ag-2, D2 antagonist)
CCOC(=O)c1c(C)oc2ncnc(N3CCN(c4ccccc4)CC3)c12	none (no result: D2 PAM-2, D2 ag-2, D2 antagonist)
COc1ccc(S(=O)(=O)N2CCN(C(=O)[C@@H]3CCC(=O)N3C3OC(=O)c4ccccc43)CC2)cc1 (stereo not given in full)	D2 antagonist 52
CCN(CC)C(CNS(=O)(=O)c1ccc(Cl)cc1)c1ccccc1 (stereo not given)	D2 antagonist 39
COc1cc(OC)c(C2=NOC(C(=O)NCc3cccnc3)C2)cc1Cl (stereo not given)	D2 PAM-2 54.4
COC(=O)C(Cc1ccccc1)NS(=O)(=O)c1ccccc1Br (stereo not given)	none
Cc1cc(C)n(C(=O)CNc2ccccc2Cl)n1	D2 antagonist 32.2
Cc1ccc(C(=O)c2oc3ccccc3c2NC(=O)c2nc(S(C)(=O)=O)ncc2Cl)cc1F	none (no result: D2 PAM-2, D2 ag-1, D2 ag-2, D2 antagonist)
COc1ccccc1/C=C/c1nc(C#N)c(N2CCN(C)CC2)o1	none (no result: D2 PAM-2, D2 ag-2, D2 antagonist)
COc1ccccc1NC(=O)CN1CCN(CC(=O)Nc2ccc(F)cc2)CC1	none
CC(=O)N1CCCc2cc(S(=O)(=O)NCc3ccccc3Cl)ccc21	none (no result: D2 PAM-2, D2 ag-2, D2 antagonist)
O=C(CCCc1nc(-c2ccccc2)no1)Nc1cccnc1	none (no result: D2 PAM-1, D2 ag-1, D2 antagonist)
CC1CCCCN1C(=O)c1ccccc1NC(=O)c1ccco1 (stereo not given)	D2 PAM-1 31.3
CCC(=O)c1ccccc1OCCCN1CCC(Cc2ccccc2)CC1	D2 antagonist 97
O=C1O/C(=C/c2ccccc2)c2ccccc21	none
COc1ccc(-c2nn(-c3ccccc3)cc2/C=N/NC(=O)c2cccc(S(=O)(=O)Nc3ccccc3Cl)c2)cc1	D2 antagonist 45
CN1CCN(C2=Cc3ccccc3Sc3cc(F)c(F)cc32)CC1	none
CCCCN(C)C(=O)c1nc2ccccn2c1CN1CCN(c2cnccn2)CC1	none
CCOC(=O)N1CCN(S(=O)(=O)CCNC(=O)c2ccc(F)cc2)CC1	none (no result: D2 ag-1)
CCOc1ccccc1NC(=O)c1c(NCc2ccc(OC)c(OC)c2OC)sc2c1CCC(C)C2 (stereo not given)	none (no result: D2 PAM-2, D2 ag-2, D2 antagonist)
Cc1cccc(CNC(=O)c2ccc(NC(=O)N3CC(C)Sc4ccccc43)cc2)c1 (stereo not given)	none (no result: D2 PAM-2, D2 ag-2, D2 antagonist)
CC(C)(C)CC(=O)Nc1cc2c3c(c1)CCC(=O)N3CCC2	D2 antagonist 35
CCCC12CN3CCN(CC(C3)/C1=N\NC(=O)Nc1ccccc1)C2	D2 antagonist 54
CCCSc1ccc([C@@H]2[C@@H]3C(=O)N(C)C(=O)[C@@H]3[C@]3(C(=O)OC)CCCCN23)cc1OC	D2 antagonist 35
COc1ccc(/C=C2\SC(=O)N(CCNC(=O)C3CC(=O)N(c4ccccc4)C3)C2=O)cc1 (stereo not given)	D2 PAM-1 37
CC(=O)c1nnn(-c2ccc(C)cc2Cl)c1C	none (no result: D2 PAM-2, D2 ag-1, D2 ag-2, D2 antagonist)
COc1ccc(N2CCN(S(=O)(=O)c3ccc(OC)c(C(=O)N4CCCC4)c3)CC2)cc1	D2 antagonist 47.5
COc1ccccc1NC(=S)NC(=O)Cc1ccc(Cl)cc1	D2 antagonist 52
COc1ccc(C(=O)Nc2nnc(C)s2)cc1S(=O)(=O)N1CCOCC1	none
O=C(NCCN1CCOCC1)c1cccc(NS(=O)(=O)c2ccc(Br)cc2)c1	D2 antagonist 33
Cc1nn(-c2ccccc2)c(Cl)c1/C=N/NC(=O)CNC(=O)c1ccccc1Cl	D2 antagonist 46
COc1ccc(Br)cc1CNC(=O)c1ccc2c(c1)nc1n2CCCCC1	none (no result: D2 PAM-2, D2 ag-2, D2 antagonist)
CC(=C/c1ccccc1)/C=N/NC(=O)c1ccccn1	none
COc1ccc(C(=O)N2CCN(S(=O)(=O)c3ccc(F)cc3)CC2)cc1OC	D2 antagonist 39.1
CCOC(=O)N1CCC(Nc2c(NCCN3CCN(Cc4ccccc4)CC3)c(=O)c2=O)CC1	none
Cc1cc(F)ccc1S(=O)(=O)Nc1ccc2c(c1)CCCN2C(=O)c1cccs1	none (no result: D2 PAM-2, D2 ag-2, D2 antagonist)
COc1ccc(COc2ccc(S(=O)(=O)N3CCCC3)cc2C(N)=O)cc1F	D2 PAM-1 30
CC(C)Nc1ccc(-c2nc(-c3ccco3)no2)cc1[N+](=O)[O-]	none (no result: D2 PAM-2, D2 ag-2, D2 antagonist)
Cc1cccc(NS(=O)(=O)c2ccc(-c3ccc(=O)[nH]n3)o2)c1	none (no result: D2 PAM-1, D2 ag-1, D2 antagonist)
CCCNC(=O)Cn1cc(S(=O)(=O)N2CCCC2)c(S(=O)(=O)N2CCCC2)c1	D2 antagonist 37.5
CCOc1ccccc1NC(=O)NCc1ccc2c(c1)OCO2	none
C=CCc1ccccc1OCC(O)CN1CCN(Cc2ccc3c(c2)OCO3)CC1 (stereo not given)	D2 antagonist 64
COc1ccc(C)cc1NC(=O)CSc1nc(=O)n(Cc2cccnc2)c2c1CCC2	none (no result: D2 PAM-2, D2 ag-2, D2 antagonist)
CC(C)(C)OC(=O)CNC(=O)c1[nH]cnc1C(=O)NC(c1ccccc1)c1ccccc1	D2 ag-1 48.2
C/C(=N\Nc1cccc([N+](=O)[O-])c1)c1cc(F)ccc1O	D2 antagonist 35
Cc1ccc(OCCNCC(O)COc2ccccc2)cc1 (stereo not given)	D2 antagonist 45.2
